For ten compounds, outcome, Potency and activity change, positive = activation results are on record in PubChem BioAssay (Tox21).

A number with no mark means an inactive call. Results filed as inconclusive are left out. Activity calls are given as the source filed them. Unless noted, calls follow the shape of the dose curve; as a rule, active = well fitted curve in the direction sought with a large enough effect in the repeat runs; inconclusive = weak or mixed curves; inactive = no such curve, though single readings can be large; an effect the other way counts as inactive or inconclusive.

A short description of experiment [1]: qHTS assay to identify small molecule antagonists of the retinoic acid receptor (RAR) signaling pathway (AID 1159552; also: nearly all actives have a fitted effect of over 50% in size). The method in brief: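 RARE-luc C3RL4 cells; cpds + 1 uM (final) retinol, 6 hr, 37 C/5% CO2; luciferase reagent, 30 min RT, luminescence readout. Inhibitors of retinol-driven signal scored.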
On the technique in general: Quantitative high-throughput screening tests each substance at several concentrations.

Experiment [2] can be described thus: qHTS assay to identify small molecule agonists of the retinoic acid receptor (RAR) signaling pathway (AID 1159553). Also: potency is read from the fitted curve at half-maximal effect. The procedure, abridged:
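RARE-luc C3RL4 cells; overnight attachment 37 C/5% CO2; compound (DMSO) 6 hr; luciferase reagent, 30 min RT; luminescence read-out.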

Experiment [3] in a line: qHTS assay to identify small molecule antagonists of the estrogen related receptor (ERR) signaling pathway from Tox21 library - cell viability counter screen (AID 1224834). Also: nearly all actives have a fitted effect of over 30% in size. The method in brief: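 Multiplexed viability counter screen in ERR cells: 17.5 h compound exposure at 37 C, CellTiter-Fluor added, 30 min at 37 C/5% CO2, fluorescence read.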
For experiment [4], the target named is Luciferin 4-monooxygenase (Photinus pyralis) (UniProt P08659). The experiment is described as follows: qHTS assay to identify small molecule inhibitors of firefly luciferase (AID 1224835). Also: nearly all actives have a fitted effect of over 25% in size. Also: potency is read from the fitted curve at half-maximal effect. The procedure, abridged:
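Quantitative HTS format; KM concentrations of both substrates. Purified P. pyralis FLuc activity quantified from luminescence images.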

The nature of experiment [5]: qHTS assay to identify small molecule agonists of the constitutive androstane receptor (CAR) signaling pathway - cell viability counter screen (AID 1224836). Also: nearly all actives have a fitted effect of over 45% in size. The method in brief:
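HepG2 cells stably carrying hCAR and a CYP2B6-2.2kb reporter were plated 4 h, then given compounds at 15 concentrations plus PK11195 (final 0.75 uM). After 23 h at 37 C, viability was read by CellTiter-Fluor fluorescence.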

Experiment [6] in a line: qHTS assay to identify small molecule antagonists of the constitutive androstane receptor (CAR) signaling pathway - cell viability counter screen (AID 1224837). Also: nearly all actives have a fitted effect of over 45% in size. The method in brief:
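Read-out: CellTiter-Fluor fluorescence after 23 hr at 37 C/5% CO2. Cells: HepG2 double-stable for hCAR and CYP2B6-2.2kb. Compounds tested at 15 concentrations in the presence of CITCO, final concentration 50 nM.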

Experiment [7] has as its target Nuclear receptor subfamily 1 group I member 3 (Homo sapiens) (UniProt Q14994). The experiment is described as follows: qHTS assay to identify small molecule antagonists of the constitutive androstane receptor (CAR) signaling pathway (AID 1224838). Also: nearly all actives have a fitted effect of over 40% in size. The procedure, abridged: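 Read-out: ONE-Glo luciferase luminescence after 30 min at room temperature. HepG2-CYP2B6-hCAR double-stable cells, compounds in 15-point titration plus 50 nM CITCO final, 24 h at 37 C/5% CO2.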

Experiment [8] has the same target. The experiment is described as follows: qHTS assay to identify small molecule agonists of the constitutive androstane receptor (CAR) signaling pathway (AID 1224839). Also: nearly all actives have a fitted effect of over 15% in size. The method in brief: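 HepG2 cells stably expressing hCAR and a CYP2B6-2.2kb luciferase reporter were treated with compounds at 15 concentrations plus 0.75 uM PK11195 (final) for 24 h at 37 C; luminescence was read after ONE-Glo addition.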

A short description of experiment [9]: qHTS assay to identify small molecule antagonists of the estrogen related receptor signaling pathway with the pleiotropic PPARgamma coactivator (PGC) from Tox21 10K library - cell viability counter screen (AID 1224840; active = well fitted cell-killing curve with a large enough effect in the repeat runs, not every such curve was filed as active; also: nearly all actives have a fitted effect of over 40% in size). The method in brief:
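Fluorescence read-out of CellTiter-Fluor viability reagent, added after cells had been exposed to compound in DMSO for 17.5 h at 37 C; 30 min development at 37 C/5% CO2. Cells: PGC/ERR line, 2,000/well.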

The target of experiment [10] is Thyrotropin receptor (Homo sapiens) (UniProt P16473). The experiment is described as follows: qHTS assay to identify small molecule agonists of the thyroid stimulating hormone receptor (TSHR) signaling pathway (AID 1224843; calls by dose curve; also: nearly all actives have a fitted effect of over 45% in size). The method in brief:
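Compounds are titrated over 15 concentrations, in triplicate, onto TSHR-HEK293 cells seeded at 800/well. Plates sit 30 min at room temperature before cAMP-d2 and anti-cAMP cryptate are added; signal is read after a further hour.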

Experiment [11] can be described thus: qHTS assay to identify small molecule agonists of H2AX (AID 1224845; active = well fitted activation curve with a large enough effect in the signal ratio in the repeat runs, not every such curve was filed as active; the % refers to the signal ratio). The procedure, abridged:
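Wild-type CHO-K1 cells plated overnight, then exposed 3 hr at 37C to compounds at 15 concentrations (0.76% DMSO). Lysed, then HTRF anti-pH2AX(S139)-cryptate/anti-H2AX-d2 detection after 24 hr at room temperature; emissions 665 and 620 nm.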

Experiment [12] in a line: qHTS assay to identify small molecule agonists of H2AX - cell viability counter screen (AID 1224847; calls by dose curve; also: top concentration of the series differs between compounds; nearly all actives have a fitted effect of over 30% in size). The procedure, abridged: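 Wild-type CHO-K1 cells (10% FBS medium) were plated overnight at 37C, exposed to compounds at 15 concentrations for 3 hr at 37C (0.76% DMSO final), and viability was read as CellTiter-Glo luminescence after 30 min at room temperature.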
The nature of experiment [13]: qHTS RealTime-Glo MT Cell Viability Assay in HepG2 cells - 24 hour (AID 1224867). Also: nearly all actives have a fitted effect of over 50% in size. The method in brief: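 Cells + NanoLuc/prosubstrate dispensed (600 cells/well) → 5 h at 37 C/5% CO2 → compounds in DMSO transferred → 40 h incubation at 37 C, luminescence read at 0, 8, 16, 24, 32, 40 h.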
Experiment [14] can be described thus: qHTS assay to identify small molecule agonists of the hypoxia (HIF-1) signaling pathway - cell viability counter screen (AID 1224844; calls by dose curve; also: nearly all actives have a fitted effect of over 50% in size). The procedure, abridged:
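CellTiter-Glo luminescence read-out, 30 min RT, taken in the same wells as the beta-lactamase HRE reporter assay; HRE-bla ME-180 cells, 0.5% dialyzed FBS, 17 hr compound treatment at 37C, 5% CO2.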

Experiment [15] is described as follows: qHTS assay to identify small molecule agonists of the hypoxia (HIF-1) signaling pathway (AID 1224846; active = well fitted activation curve with a large enough effect in the signal ratio in the repeat runs, not every such curve was filed as active; the % refers to the signal ratio). The procedure, abridged: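 Beta-lactamase FRET read-out (CCF4-AM substrate) from ME-180 cells carrying an HRE-driven bla reporter, after 17 hrs compound exposure at 37C/5% CO2. Cells were seeded at 2,000 per well in 0.5% dialyzed FBS medium and preincubated 5 hrs.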

Experiment [16] can be described thus: qHTS assay to identify small molecule antagonists of the estrogen related receptor signaling pathway with the pleiotropic PPARgamma coactivator (PGC) from Tox21 10K library (AID 1224841; call rule not given here; also: actives are mostly falling curves and most rising ones were filed inactive; nearly all actives have a fitted effect of over 50% in size). The method in brief: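 Luminescence read-out (One-Glo luciferase reagent, 30 min at room temperature) from PGC/ERR cells exposed to DMSO-dissolved test compounds for 18 h at 37 C; cells, 2,000 per well, had been preincubated 6 h before compound transfer.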

A short description of experiment [17]: qHTS assay to identify small molecule agonists of the estrogen related receptor signaling pathway with the pleiotropic PPARgamma coactivator (PGC) from Tox21 10K library (AID 1224842). Also: nearly all actives have a fitted effect of over 15% in size. Also: potency is read from the fitted curve at half-maximal effect. The method in brief:
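PGC/ERR reporter cells (NTP line) were seeded 2,000 per well, rested 6 h at 37 C/5% CO2, then pin-dosed with compounds in DMSO for 18 h at 37 C; luciferase read by One-Glo luminescence after 30 min at room temperature.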

Experiment [18] in a line: qHTS assay to identify small molecule antagonists of the estrogen related receptor (ERR) signaling pathway from Tox21 library (AID 1224848). Also: nearly all actives have a fitted effect of over 50% in size. The method in brief:
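First, 2,000 ERR cells per well were plated and held 6 h at 37 C/5% CO2. Next, compounds in DMSO were pinned in and left 18 h at 37 C. Finally, ONE-Glo was added and luminescence read after 30 min at room temperature.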

Experiment [19] in a line: qHTS assay to identify small molecule agonists of the estrogen related receptor (ERR) signaling pathway from Tox21 library (AID 1224849; calls by dose curve; also: nearly all actives have a fitted effect of over 15% in size). The conditions noted are these: ERR reporter cell line, ONE-Glo luciferase, 18 h; at 92.4 µM (top of the series) unless noted. The method in brief:
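Luminescence readout (ONE-Glo, 30 min RT) after 18 h compound exposure at 37 C of NTP-supplied ERR reporter cells; cells were plated 6 h before compound addition by pin tool.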
% is scaled to controls: 0 for no effect and ±100 for the full control effect.

Nuclear receptor subfamily 1 group I member 3 (Homo sapiens), sequence (Q14994 whole entry, looked up): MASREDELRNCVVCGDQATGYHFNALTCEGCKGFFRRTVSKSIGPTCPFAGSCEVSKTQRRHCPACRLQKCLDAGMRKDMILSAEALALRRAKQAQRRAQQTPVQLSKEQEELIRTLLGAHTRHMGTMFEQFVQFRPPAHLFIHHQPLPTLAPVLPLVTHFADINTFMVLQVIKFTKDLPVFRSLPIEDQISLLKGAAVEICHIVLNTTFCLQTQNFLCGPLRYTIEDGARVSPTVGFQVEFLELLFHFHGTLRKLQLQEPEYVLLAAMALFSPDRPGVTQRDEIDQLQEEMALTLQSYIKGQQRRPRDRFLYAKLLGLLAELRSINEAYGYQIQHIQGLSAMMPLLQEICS
Thyrotropin receptor (Homo sapiens), sequence (P16473 whole entry, looked up): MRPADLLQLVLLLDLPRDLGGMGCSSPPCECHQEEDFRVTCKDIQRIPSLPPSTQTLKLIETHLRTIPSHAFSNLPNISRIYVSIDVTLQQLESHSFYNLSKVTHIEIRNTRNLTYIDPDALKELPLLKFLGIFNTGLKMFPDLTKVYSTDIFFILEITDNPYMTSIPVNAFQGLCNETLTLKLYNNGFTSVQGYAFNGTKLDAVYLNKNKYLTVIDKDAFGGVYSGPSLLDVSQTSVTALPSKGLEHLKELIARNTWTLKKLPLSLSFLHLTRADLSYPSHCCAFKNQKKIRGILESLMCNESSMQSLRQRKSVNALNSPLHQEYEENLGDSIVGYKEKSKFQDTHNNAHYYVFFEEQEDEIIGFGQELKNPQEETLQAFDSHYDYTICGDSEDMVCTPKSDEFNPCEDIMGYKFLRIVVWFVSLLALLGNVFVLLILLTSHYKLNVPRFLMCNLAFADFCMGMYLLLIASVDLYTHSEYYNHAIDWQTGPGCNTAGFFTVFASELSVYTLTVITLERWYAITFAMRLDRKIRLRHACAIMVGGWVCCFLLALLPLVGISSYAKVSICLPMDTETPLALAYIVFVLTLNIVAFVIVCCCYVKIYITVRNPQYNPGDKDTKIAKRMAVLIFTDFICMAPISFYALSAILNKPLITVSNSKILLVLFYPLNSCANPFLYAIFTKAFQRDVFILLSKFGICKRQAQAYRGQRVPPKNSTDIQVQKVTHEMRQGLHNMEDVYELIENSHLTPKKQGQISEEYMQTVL
Luciferin 4-monooxygenase (Photinus pyralis), sequence (P08659 whole entry, looked up): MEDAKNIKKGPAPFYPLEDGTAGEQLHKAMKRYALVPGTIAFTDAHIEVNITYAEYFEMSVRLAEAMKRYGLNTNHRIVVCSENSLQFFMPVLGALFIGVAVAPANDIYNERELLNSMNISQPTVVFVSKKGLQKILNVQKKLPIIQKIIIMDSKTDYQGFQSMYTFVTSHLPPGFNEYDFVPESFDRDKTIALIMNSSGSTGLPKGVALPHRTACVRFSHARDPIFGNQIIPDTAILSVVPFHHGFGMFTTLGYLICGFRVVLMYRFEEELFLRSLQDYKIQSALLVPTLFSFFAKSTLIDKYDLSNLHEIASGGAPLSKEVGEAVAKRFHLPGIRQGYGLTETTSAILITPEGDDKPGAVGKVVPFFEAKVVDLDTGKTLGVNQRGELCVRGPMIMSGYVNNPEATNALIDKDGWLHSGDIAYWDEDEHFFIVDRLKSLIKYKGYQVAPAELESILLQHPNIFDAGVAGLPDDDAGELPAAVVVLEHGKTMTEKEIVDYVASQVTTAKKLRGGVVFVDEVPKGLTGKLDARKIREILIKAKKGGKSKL

As for `COc1cc(NS(=O)(=O)c2ccc(N)cc2)ncn1`, the compound was called inactive in experiment [1], in [3], in experiment [5], in experiment [6], in [7] and in experiment [9]. Besides, the call in experiment [11], in [12] and in experiment [13] was inactive. The Potency result in experiment [2], in experiment [4], in [8] and in [10] was “inactive” in each case.

In the case of `CCCCNCC`, the Potency entry in [2], in experiment [4], in [8] and in experiment [10] was “inactive” throughout. For the same compound, the compound was called inactive in experiment [3], in experiment [5], in experiment [6], in experiment [7], in [9] and in [14]. Moreover, the compound was called inactive in experiment [11], in [15], in experiment [12] and in experiment [13].

With `O=CN1CCCCC1`, the call in [1], in experiment [3], in experiment [5], in experiment [6], in experiment [7] and in experiment [9] was inactive. Besides, the compound was classed as inactive in experiment [14], in [11], in experiment [15], in experiment [12] and in experiment [13]. In addition, the Potency result in experiment [2], in experiment [4], in [8] and in experiment [10] was “inactive” in each case.

For `C[C@@H](CN1CC(=O)NC(=O)C1)N1CC(=O)NC(=O)C1`, the result in experiment [1], in [3], in [5], in experiment [6], in [7] and in experiment [9] was inactive. Moreover, the call in experiment [14], in [11], in experiment [15], in experiment [12], in experiment [18] and in experiment [13] was inactive. Also, the Potency entry in experiment [2], in experiment [4], in experiment [8], in experiment [16] and in experiment [17] was “inactive” throughout. Moreover, in [19], the activity change, positive = activation was 3.58% [at 42.5 µM].

For `NNC(=O)OCc1ccccc1`, the call in experiment [1], in [3], in experiment [5], in experiment [6], in experiment [7] and in experiment [9] was inactive. The outcome in experiment [14], in experiment [11], in experiment [15], in experiment [12], in experiment [18] and in experiment [13] was inactive. In addition, the Potency result in experiment [2], in experiment [4], in [16], in experiment [17] and in experiment [10] was “inactive” each time. Also, the activity change, positive = activation in experiment [19] is -10.3%.

With `Clc1ccc2c(c1)Nc1ccccc1S2`, the compound was classed as inactive in experiment [1], in [3], in experiment [5], in experiment [6], in experiment [7] and in [9]. Moreover, the outcome in [14], in [12] and in experiment [13] was inactive. For the same compound, the Potency result in [2], in [4] and in experiment [10] was “inactive” each time.

With `COc1ccc2cc(CCC(C)=O)ccc2c1`, the outcome in experiment [1], in experiment [3], in experiment [5], in experiment [6], in experiment [9] and in experiment [14] was inactive. For the same compound, the compound was called inactive in [11], in [18] and in experiment [13]. For the same compound, the Potency in [2] was 3.35 µM (active); in [4], 13.8 µM (active); in experiment [17], 13.3 µM (active). For the same compound, the Potency entry in [16] and in experiment [10] was “inactive” throughout. Moreover, the activity change, positive = activation in experiment [19] is 114% [at 42.5 µM] (active).

Consider `CCc1ccc(CC)cc1`, for which the result in experiment [1], in experiment [3], in [5], in experiment [6], in experiment [9] and in experiment [14] was inactive. Moreover, the outcome in experiment [11], in experiment [15], in experiment [12] and in experiment [13] was inactive. Also, the Potency result in [2], in experiment [4] and in [10] was “inactive” in each case.

Regarding `COc1cc(S(N)(=O)=O)cc(C(=O)O)c1OC`, the compound was called inactive in experiment [1], in [3], in experiment [5], in experiment [6], in experiment [9] and in experiment [14]. Besides, the call in [11], in [12] and in experiment [13] was inactive. Also, the Potency result in [2], in experiment [4] and in experiment [10] was “inactive” in each case.

As for `CC(C)(O)CCCC1=CCC(C=O)CC1` (centres undefined), the Potency entry in experiment [2], in [4], in experiment [8] and in experiment [10] was “inactive” in each case. Also, the result in [3], in experiment [5], in [6], in experiment [7], in [9] and in [14] was inactive. Moreover, the result in [11], in [15], in experiment [12] and in [13] was inactive.
